Measured values as given in PubChem BioAssay (NCI).
This is part of a sample that, as a whole, favours compounds with a hit. Of some 83,000 tested, about 20% had one in any assay.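 Results are percent growth after 48 hours of single-concentration exposure. 100 means growth as in untreated cells, lower positive values show inhibition; negative values down to -100 show cell death.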 Activity calls are given as the source filed them. How the source made its calls: active means growth percent below 10; inactive means the rest.

test system: CAKI-1 renal; experiment: NCI-60 one-dose screen, 48 h (100 = growth as untreated, 0 = no growth, -100 = all killed); details: 10 µM unless noted

Row | Compound | growth
1 | Cn1cc(-c2cc3nc(-c4cn(C)c5ncccc45)cc(N)n3n2)c2cc(Cl)ccc21 | -46.9% (active)
2 | CC12CC[C@@H]3[C@]4(C)COC(c5c(F)cccc5F)O[C@@H]4CC[C@@]3(C)[C@@H]1CC(C1=CCOC1=O)O2 (stereo partly drawn) | 87.2% (inactive)
3 | Cc1nc(Nc2ncc(C(=O)Nc3c(C)cccc3Cl)s2)cc(N2CCN(CCCNC(=O)COc3ccc(C4CCC(=O)NC4=O)cc3)CC2)n1 (stereo not drawn) | -30.7% (active)
4 | Cn1cc(NC(=O)c2cc(NC(=O)c3ccc(/C=C/c4ccccc4)cc3)cn2C)cc1C(=O)NCCCN1CCOCC1 | 55.6% (inactive)
5 | Cc1ccccc1[C@H]1C(C(=O)c2ccc(Cl)cc2)C2(N[C@@H]1c1ccccc1)C(=O)Nc1ccc(Br)cc12 (stereo partly drawn) | 23% (inactive)
6 | Brc1ccc(N/N=C/c2c[nH]c3ccc(Br)cc23)nc1 | -24.4% (active)
7 | C=C1CCC2C3(C)COC(c4ccccc4)OC3CCC2(C)C1CC(Sc1ccccc1)C1=CCOC1=O (stereo not drawn) | 78.4% (inactive)
8 | Clc1cccc(N/N=C/c2c[nH]c3ccc(Br)cc23)n1 | 11.7% (inactive)
9 | COc1c(F)ccc(C(=O)Nc2ccc3nc(NC(=O)C4CCCN(S(=O)(=O)c5cccc(C(F)(F)F)c5)C4)sc3c2)c1F (stereo not drawn) | 83.1% (inactive)
10 | O=c1oc2ccc(Br)cc2cc1C1=CSc2nc3sc4c(c3c(=O)n2N=C1)CCCC4 | 96.2% (inactive)
11 | CC(=O)/C=C/c1cccc2c1C(=O)NC(C)(c1cc3cc(Br)ccc3oc1=O)N2 (stereo not drawn) | 21.3% (inactive)
12 | O=c1[nH]c(=O)c2c(-c3cc4ccccc4oc3=O)ccnc2[nH]1 | 48.1% (inactive)
13 | O=C(/C=C/Nc1ccc2oc(=O)ccc2c1)c1cc2cc(Br)ccc2oc1=O | 92.5% (inactive)
14 | CC1(c2cc3cc(Cl)ccc3oc2=O)NC(=O)c2c(/C=C/C(=O)OC3CC4CCC3(C)C4(C)C)cccc2N1 (stereo not drawn) | 59.6% (inactive)
15 | COc1ccc(-c2ccnc(SCc3cc4ccccc4[nH]c3=O)n2)cc1OC | -67% (active)
16 | CC12CC[C@@H]3[C@]4(C)COC(c5cn[nH]c5-c5cccc(Br)c5)O[C@@H]4CC[C@@]3(C)[C@@H]1CC(C1=CCOC1=O)O2 (stereo partly drawn) | 39.9% (inactive)
17 | O=C(c1ccc(OCCN2CCOCC2)cc1)C1[C@H](c2ccc(Cl)cc2)[C@@H](c2ccccc2)NC12C(=O)Nc1ccc(Br)cc12 (stereo partly drawn) | 15.4% (inactive)
18 | COc1ccc2c(c1)c(/C=N/Nc1ccc3ccccc3n1)cn2C | -45.4% (active)
19 | CN(C)CCOc1ccc(C(=O)C2[C@H](c3ccc(Cl)cc3)[C@@H](c3ccccc3)NC23C(=O)Nc2ccc(Br)cc23)cc1 (stereo partly drawn) | 18.5% (inactive)

Row | Compound | growth
20 | O=c1[nH]c2ccc(Cl)cc2cc1CSc1nccc(-c2ccc(Cl)cc2)n1 | -51.3% (active)
21 | COc1cccc(/C=C/c2nc3ccccc3c(=O)n2CC(=O)Nc2ccc(Cl)cc2)c1 | 60.5% (inactive)
22 | CCCSc1nc(Nc2ccc(S(N)(=O)=O)cc2)c(C#N)c(-c2cc(OC)c(OC)c(OC)c2)n1 | 25.6% (inactive)
23 | CC(/C=C1\SC(=S)N(CCCC(=O)NC(CC(C)C)C(=O)O)C1=O)=C\c1ccccc1 (stereo not drawn) | 79.5% (inactive)
24 | COc1ccc(/C=C/c2nc3ccccc3c(=O)n2CC(=O)Nc2ccc(Cl)cc2)cc1 | 43.1% (inactive)
25 | Cn1cc(-c2cc3nc(-c4cn(C)c5ncc(Br)cc45)cc(N)n3n2)c2cc(Cl)ccc21 | -71.7% (active)
26 | Cn1cc(-c2cc(N)n3nc(-c4cn(C)c5ncccc45)cc3n2)c2cccnc21 | 86.5% (inactive)
27 | Cc1ccc([C@H]2C(C(=O)c3ccc(Cl)cc3)C3(N[C@@H]2c2ccccc2)C(=O)Nc2ccc(Cl)cc23)cc1 (stereo partly drawn) | 39.1% (inactive)
28 | O=C(Cn1c(/C=C/c2ccccc2)nc2ccccc2c1=O)Nc1ccc(Cl)cc1 | 20.4% (inactive)
29 | CC12CC[C@@H]3[C@]4(C)COC(c5cn[nH]c5-c5cccc(Cl)c5)O[C@@H]4CC[C@@]3(C)[C@@H]1CC(C1=CCOC1=O)O2 (stereo partly drawn) | 45.6% (inactive)
30 | CCCCSc1nc(Nc2ccc(S(N)(=O)=O)cc2)c(C#N)c(-c2cc(OC)c(OC)c(OC)c2)n1 | 34.9% (inactive)
31 | CCOC(=O)/C=C/c1cccc2c1C(=O)NC(C)(c1cc3cc(Cl)ccc3oc1=O)N2 (stereo not drawn) | 10.5% (inactive)
32 | O=C(c1ccc(OCCN2CCOCC2)cc1)C1[C@H](c2ccc(Cl)cc2)[C@@H](c2ccccc2)NC12C(=O)Nc1ccc(Cl)cc12 (stereo partly drawn) | 14.8% (inactive)
33 | CC(C)c1sc(NC(=O)c2cc(NC(=O)c3cc(NC(=O)c4nccn4C)cn3C)cn2C)nc1C(=O)NCCCN(C)C | 102% (inactive)
34 | COc1c(F)ccc(C(=O)Nc2ccc3nc(NC(=O)C4CCCN(S(=O)(=O)c5ccc(Cl)cc5)C4)sc3c2)c1F (stereo not drawn) | 68.9% (inactive)
35 | O=C(N1c2ccccc2Sc2ccccc21)n1ccc2cccnc21 | 53.6% (inactive)
36 | Cn1cc(-c2cc(N)n3nc(-c4cn(C)c5ncc(Br)cc45)cc3n2)c2cc(Br)cnc21 | 56.6% (inactive)
37 | CC1=C(C#N)C2=NNCC(c3ccccc3)=NN2C(c2ccccc2)=C1 | 99.8% (inactive)
38 | C=C1CC[C@@H]2[C@]3(C)COC(c4cn[nH]c4-c4ccc(F)cc4)O[C@@H]3CC[C@@]2(C)[C@@H]1C/C=C1/C(=O)OCC1O (stereo partly drawn) | 1.51% (active)
